# Measurements taken from PubChem BioAssay (Tox21).
# Records with an inconclusive call do not appear. Calls of active or inactive are those of the source. Unless noted, calls come from the whole dose curve; as a rule, active = well fitted cell-killing curve with a large enough effect in the repeat runs; inconclusive = weak or mixed curves, or effect the other way; inactive = no such curve, though single readings can be large or run the other way.
# Experiment: qHTS assay to identify small molecule antagonists of the vitamin D receptor (VDR) signaling pathway - cell viability counter screen (AID 743225); note: nearly all actives have a fitted effect of over 50% in size
# Details: VDR-bla HEK293T viability, CellTiter-Glo luminescence, 16 h; series mostly up to 61 µM
# How it was run: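 VDR-UAS-bla HEK 293T cells were plated and incubated 4 h at 37C, then dosed with compound plus 3 nM (final) 1-alpha,25-dihydroxyvitamin D3 for 16 h. After the 2 h beta-lactamase read, viability in the same wells was read as CellTiter-Glo luminescence after 30 min at room temperature.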
row,SMILES,outcome
1,C[C@]12CC[C@H]3[C@@H](CC=C4C[C@@H](O)CC[C@@]43C)[C@@H]1CC[C@@H]2O,inactive
2,CCCCC(=O)Cl,inactive
3,CCCCCCI,inactive
4,CC(C)[N+](=O)[O-],inactive
5,OC(c1ccccc1)(c1ccccc1)C1CCNCC1,inactive
6,CC(Cl)(Cl)[N+](=O)[O-],inactive
7,C=C(C)CN(CC)c1c([N+](=O)[O-])cc(C(F)(F)F)cc1[N+](=O)[O-],inactive
8,CN1CCN(C(=O)O[C@H]2c3nccnc3C(=O)N2c2ccc(Cl)cn2)CC1,inactive
9,CCCCCCBr,inactive
10,NC(=S)C(N)=S,inactive
11,Cc1ncc2n1-c1ccc(Cl)cc1C(c1ccccc1F)=NC2,inactive
12,O=C1c2ccccc2C(=O)c2ccccc21,inactive
13,Cc1ncc(CNC(=O)N(CCCl)N=O)c(N)n1,inactive
14,C[N+](C)=CCl,inactive
15,CNC(=O)Oc1ccccc1C1OCCO1,inactive
16,O=[N+]([O-])c1cccc2cccnc12,inactive
17,OCCBr,inactive
18,O=C(Nc1ccccc1)c1ccccc1I,inactive
19,CC(C)(C)NCC(O)c1cc(Cl)c(N)c(Cl)c1 (stereo unspecified),inactive
20,O=[N+]([O-])c1ccc2c3c(cccc13)CC2,inactive
21,CCOP(=O)(OCC)OP(=O)(OCC)OCC,inactive
22,CCC(=O)C(CCN(C)C)(c1ccccc1)c1ccccc1,inactive
23,C[C@@H]1CN(C2CCC(C#N)(c3ccc(F)cc3)CC2)CC[C@]1(C(=O)O)c1ccccc1 (stereo partly specified),inactive
24,ClC(Cl)C(Cl)Cl,inactive
25,CC1CCC(=O)O1 (stereo unspecified),inactive
26,CS(=O)(=O)c1cc(C(F)(F)F)ccc1C(=O)c1cnoc1C1CC1,inactive
27,COc1cc2c(cc1OC)[C@@]13CCN4CC5=CCO[C@H]6CC(=O)N2[C@H]1[C@H]6[C@H]5C[C@H]43,inactive
28,CNC(=O)Oc1ccc(N(C)C)c(C)c1,inactive
29,NC(=O)O,inactive

# Experiment: qHTS assay to identify small molecule agonists of the NFkB signaling pathway (AID 1159509; active = well fitted curve in the direction sought with a large enough effect in the signal ratio in the repeat runs, not every such curve was filed as active; the % refers to the signal ratio)
# Details: NFkB-bla ME-180 cells, beta-lactamase FRET ratio, 5 h; series mostly up to 61 µM
# How it was run: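 Readout: FRET fluorescence, 405 nm excitation, 460/530 nm emission; beta-lactamase expression disrupts FRET. Cells: ME-180 stably carrying NF-kB-driven bla reporter. Compound exposure 5 hr, 37 C, 5% CO2.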
row,SMILES,outcome
1,ClCCCN1CCN(c2cccc(Cl)c2)CC1,inactive
2,C[C@]12CC[C@H]3[C@@H](CC=C4C[C@@H](O)CC[C@@]43C)[C@@H]1CC[C@@H]2O,inactive
3,CCCCC(=O)Cl,inactive
4,CCCCCCI,inactive
5,CC(C)[N+](=O)[O-],inactive
6,OC(c1ccccc1)(c1ccccc1)C1CCNCC1,inactive
7,CC(Cl)(Cl)[N+](=O)[O-],inactive
8,C=C(C)CN(CC)c1c([N+](=O)[O-])cc(C(F)(F)F)cc1[N+](=O)[O-],inactive
9,CN1CCN(C(=O)O[C@H]2c3nccnc3C(=O)N2c2ccc(Cl)cn2)CC1,inactive
10,CCCCCCBr,inactive
11,NC(=S)C(N)=S,inactive
12,Cc1ncc2n1-c1ccc(Cl)cc1C(c1ccccc1F)=NC2,inactive
13,COc1cccc(C(=O)NN(C(=O)c2cc(C)cc(C)c2)C(C)(C)C)c1C,inactive
14,O=C1c2ccccc2C(=O)c2ccccc21,inactive
15,Cc1ncc(CNC(=O)N(CCCl)N=O)c(N)n1,inactive
16,C[N+](C)=CCl,inactive
17,COc1cc(OC)nc(Oc2cccc(Oc3nc(OC)cc(OC)n3)c2C(=O)O)n1,inactive
18,CNC(=O)Oc1ccccc1C1OCCO1,inactive
19,O=[N+]([O-])c1cccc2cccnc12,inactive

row,SMILES,outcome
1,Cc1cc(C)nc(Nc2ccccc2)n1,inactive
2,OCCBr,inactive
3,O=C(Nc1ccccc1)c1ccccc1I,inactive
4,CC(C)(C)NCC(O)c1cc(Cl)c(N)c(Cl)c1 (stereo unspecified),inactive
5,CC(N)=S,inactive
6,O=[N+]([O-])c1ccc2c3c(cccc13)CC2,inactive
7,CCOP(=O)(OCC)OP(=O)(OCC)OCC,inactive
8,CCC(=O)C(CCN(C)C)(c1ccccc1)c1ccccc1,inactive
9,C[C@@H]1CN(C2CCC(C#N)(c3ccc(F)cc3)CC2)CC[C@]1(C(=O)O)c1ccccc1 (stereo partly specified),inactive
10,N#CC(CCc1ccc(Cl)cc1)(Cn1cncn1)c1ccccc1 (stereo unspecified),inactive
11,ClC(Cl)C(Cl)Cl,inactive
12,CC1(C(=O)Nc2ccc(O)c(Cl)c2Cl)CCCCC1,inactive
13,CC1CCC(=O)O1 (stereo unspecified),inactive
14,C=CCC1=C(C)[C@@H](OC(=O)[C@@H]2[C@@H](C=C(C)C)C2(C)C)CC1=O,inactive
15,CS(=O)(=O)c1cc(C(F)(F)F)ccc1C(=O)c1cnoc1C1CC1,inactive
16,COc1cc2c(cc1OC)[C@@]13CCN4CC5=CCO[C@H]6CC(=O)N2[C@H]1[C@H]6[C@H]5C[C@H]43,inactive
17,CNC(=O)Oc1ccc(N(C)C)c(C)c1,inactive
18,NC(=O)O,inactive
